# Reference: PubChem BioAssay (EPA / NIEHS)
# Results filed as inconclusive are left out. The source made the active and inactive calls. Rule for the calls: active = hit-call score of the fitted dose curve at least 0.9, where 1 is the maximum; inconclusive = response in the unintended direction; inactive = score below 0.9.
# Target: human Matrix Metalloproteinase-7 (MMP7), MMP7 (gene 4316) (UniProt P09237)
# Experiment: NVS_ENZ_hMMP7: NovaScreen (NVS) Enzymatic Assay for human Matrix Metalloproteinase-7 (MMP7) (AID 2283183)
# Description: NVS_ENZ_hMMP7 is a biochemical, single-readout assay that uses extracted gene-proteins in a cell-free assay. Measurements were taken 1 hour after chemical dosing in a 96-well plate.NVS_ENZ_hMMP7 is one of one assay component(s) measured or calculated from the NVS_ENZ_hMMP7 assay. It is designed to make measurements of enzyme activity, a form of enzyme reporter, as detected with fluorescence intensity signals by Fluorescence technology.Data from the assay component NVS_ENZ_hMMP7 was analyzed into 1 assay endpoint. This assay endpoint, NVS_ENZ_hMMP7, was analyzed in the positive analysis fitting direction relative to DMSO as the negative control and baseline of activity. Using a type of enzyme reporter, loss-of-signal activity can be used to understand changes in the enzymatic activity as they relate to the gene MMP7. Furthermore, this assay endpoint can be referred to as a primary readout, because this assay has produced multiple assay endpoints where this one serves a enzymatic activity function. To generalize the intended target to other relatable targets, this assay endpoint is annotated to the protease intended target family, where the subfamily is matrix metalloproteinase.
# Binding assays used specific radioligands (tritiated, iodinated) with non-radioactive competitive displacement ligands in agonist or antagonist protocols (as indicated) and various reference compounds and inhibitors to titrate specific binding to receptors and transporters. Most enzyme assays (CYPs, kinases, phosphatases, proteases, HDACs) used recombinant protein and specific substrates (fluorescence mostly, some colorimetric and radioactive) and inhibitors, followed by a biochemical separation of substrate and product. All assays for the biochemical HTS were initially run in duplicate at a single concentration (10 uM for CYP450 assays and 25 uM for all others). Assay-chemical combinations meeting a pre-defined threshold (e.g., 30% inhibition and other criteria defined below) were then run in singleton concentration-response format with maximum concentration of 20 uM for CYPs and 50 uM for all others. Each assay was run with positive and negative controls, and concurrent controls on every plate. The follow-up (secondary) screen tested active chemical-pairs in concentration series, as well as a few additional assays not tested in the primary screen, some selected negative inactives, and several cases re-run in the concentration series for confirmatory purposes.
# Sequence of human Matrix Metalloproteinase-7 (MMP7), MMP7 (gene 4316) (P09237 whole entry, looked up): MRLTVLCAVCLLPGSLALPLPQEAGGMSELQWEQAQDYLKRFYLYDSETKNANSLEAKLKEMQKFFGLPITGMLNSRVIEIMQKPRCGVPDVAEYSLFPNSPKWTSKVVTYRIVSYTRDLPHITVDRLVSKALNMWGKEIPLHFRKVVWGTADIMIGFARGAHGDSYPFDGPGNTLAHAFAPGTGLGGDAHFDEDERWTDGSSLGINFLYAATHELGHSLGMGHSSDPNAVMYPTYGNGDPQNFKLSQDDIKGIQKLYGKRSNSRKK
SMILES,outcome,AC50
S=C([S-])NCCNC(=S)[S-].[Mn+2],inactive,–
S=C(S)NCCNC(=S)S.[Mn+2].[S-]C([S-])=NCCN=C([S-])[S-].[Zn+2],–,3.74 µM (active)
CCCCC(CC)CN1C(=O)C2C3C=CC(C3)C2C1=O (stereo not given),inactive,–
CCCCOC(=O)[C@@H](C)Oc1ccc(Oc2ccc(C(F)(F)F)cn2)cc1,inactive,–
CC1(C)C(C=C(Cl)Cl)C1C(=O)OCc1cccc(Oc2ccccc2)c1 (stereo not given),inactive,–
C=CCOC(Cn1ccnc1)c1ccc(Cl)cc1Cl (stereo not given),–,9.22 µM (active)
Oc1ccc(C(c2ccc(O)cc2)C(Cl)(Cl)Cl)cc1,inactive,–
CCOC(=O)NCCOc1ccc(Oc2ccccc2)cc1,inactive,–
C[C@]12CC[C@@H]3c4ccc(O)cc4C[C@@H](CCCCCCCCCS(=O)CCCC(F)(F)C(F)(F)F)[C@H]3[C@@H]1CC[C@@H]2O (stereo not given in full),inactive,–
CC(C)(c1ccc(O)cc1)c1ccc(O)cc1,inactive,–
